# Target: USP14 (UniProt P54578)
# Experiment: log2 ratio of Biotin-Ahx-Ub-VS probe labelling (fragment/DMSO); higher = less target engagement (more negative = stronger competition), active = hit call of the paper (q ≤ 0.05, log2 ratio ≤ -1)
# Conditions: compound concentration: 200 uM; treatment time: 3 h
# Description: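 Competitive ABPP in HEK293T cell lysate. Lysates were treated with each chloroacetamide fragment at 200 µM for 3 h, then with Biotin-Ahx-Ub-VS (0.5 µM, 1 h), NeutrAvidin-enriched and analysed by diaPASEF LC-MS/MS. Protein LFQ was median-normalised; average log2 ratio is fragment/DMSO from an unpaired t-test (n=3 treated, n=44 DMSO). Hits: q ≤ 0.05, log2 ratio ≤ -1, unique peptides ≥ 2.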
# Chain of USP14 (P54578 whole entry, the tested form may be a part): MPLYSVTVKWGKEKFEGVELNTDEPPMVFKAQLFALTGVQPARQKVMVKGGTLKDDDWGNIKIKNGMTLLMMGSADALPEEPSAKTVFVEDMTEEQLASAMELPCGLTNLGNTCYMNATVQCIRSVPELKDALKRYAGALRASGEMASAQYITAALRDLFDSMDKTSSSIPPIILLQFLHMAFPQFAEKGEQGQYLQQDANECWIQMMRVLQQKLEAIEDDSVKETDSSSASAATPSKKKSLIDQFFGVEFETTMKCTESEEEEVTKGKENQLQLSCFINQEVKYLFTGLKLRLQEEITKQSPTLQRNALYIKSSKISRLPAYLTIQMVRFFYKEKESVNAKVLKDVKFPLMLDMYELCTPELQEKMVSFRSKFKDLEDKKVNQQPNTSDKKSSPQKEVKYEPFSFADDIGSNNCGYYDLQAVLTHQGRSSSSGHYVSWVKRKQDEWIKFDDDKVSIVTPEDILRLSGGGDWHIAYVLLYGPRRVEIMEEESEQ
row,Compound,log2 ratio of Biotin-Ahx-Ub-VS probe labelling
1,Cc1ccccc1C1(CNC(=O)CCl)CCOCC1,-0.0489 (inactive)
2,O=C(CCl)N1CCN(C(=O)Nc2ccccc2)CC1,0.127 (inactive)
3,O=C(CCl)NCCc1ccc(F)cc1,-0.0749 (inactive)
4,O=C(CCl)N1CCc2sccc2C1,-0.619 (inactive)
5,O=C(CCl)N[C@H]1CC[C@@H](CO)CC1,-0.814 (inactive)
6,O=C(CCl)NCc1ccc(N2CCOCC2)c(F)c1,0.1 (inactive)
7,COc1ccccc1C(C)NC(=O)CCl (stereo not given),-0.458 (inactive)
8,O=C(CCl)N1CC=C(c2c[nH]c3ccccc23)CC1,-0.573 (inactive)
9,O=C(CCl)NCc1ccc(Cl)cc1,-0.109 (inactive)
10,CN(Cc1nc2ccccc2[nH]1)C(=O)CCl.Cl,0.0145 (inactive)
11,Cn1cc(CN(Cc2ccc(Cl)cc2)C(=O)CCl)cn1,-1.03 (active)
12,CN(C(=O)CCl)c1nc2ccccc2s1,-0.178 (inactive)
13,O=C(CCl)N1CCc2ccccc2C(O)C1 (stereo not given),-0.255 (inactive)
14,Cc1cccc(N(CCC#N)C(=O)CCl)c1C,0.0267 (inactive)
15,Cc1cccn2cc(CCNC(=O)CCl)nc12.Cl,-0.461 (inactive)
16,Cc1ccc(CC(NC(=O)CCl)c2ccccn2)cc1.Cl (stereo not given),-0.0182 (inactive)
17,Cc1nc(-c2cccc(NC(=O)CCl)c2)cs1,-0.378 (inactive)
18,O=C(CCl)N1CCCN(C(=O)c2ccc(Cl)cc2)CC1,-0.452 (inactive)
19,CS(=O)(=O)c1ccc(NC(=O)CCl)cc1,0.0136 (inactive)
20,COc1ccc(Cl)cc1NC(=O)CCl,-0.655 (inactive)

row,Compound,log2 ratio of Biotin-Ahx-Ub-VS probe labelling
1,O=C(CCl)N1CCCCCC1c1ncon1 (stereo not given),-0.087 (inactive)
2,O=C(CCl)N1CCC(OCc2ccccc2F)CC1,0.0975 (inactive)
3,O=C(CCl)Nc1ccc(F)cc1Cl,-0.833 (inactive)
4,CNC(=O)C1CCN(C(=O)CCl)CC1,-0.146 (inactive)
5,Cc1cnc2[nH]cc(CCNC(=O)CCl)c2c1,-0.111 (inactive)
6,CCN(Cc1ccc(C#N)cc1F)C(=O)CCl,-0.392 (inactive)
7,O=C(CCl)N1CCOC(c2cccc(F)c2)C1 (stereo not given),-0.3 (inactive)
8,CCC1c2ccsc2CCN1C(=O)CCl (stereo not given),-0.479 (inactive)
9,COc1ccc(C2CCCN2C(=O)CCl)c(OC)c1 (stereo not given),-0.545 (inactive)
10,Cc1ccc(-c2nnc(C)[nH]2)c(NC(=O)CCl)c1,-0.203 (inactive)
11,Cl.Cn1nccc1C(NC(=O)CCl)c1ccccc1 (stereo not given),-0.0812 (inactive)
12,Cc1ccc(CN(C)C(=O)CCl)o1,-0.0502 (inactive)
13,O=C(CCl)NCCc1cccc2ccccc12,0.0871 (inactive)
14,CC(=O)Nc1ccc(NC(=O)CCl)cc1,0.0669 (inactive)
15,CC1Cc2ccccc2N1C(=O)CCl (stereo not given),-0.771 (inactive)
16,O=C(CCl)N(Cc1ccsc1)C1CC1,-0.456 (inactive)
17,COCC1C=CCCN1C(=O)CCl (stereo not given),-0.0905 (inactive)
18,O=C(CCl)Nc1cccc(C(=O)N2CCSCC2)c1,-0.335 (inactive)
19,Cl.O=C(CCl)N1CCc2ncncc2C1,-0.0964 (inactive)
20,O=C(CCl)NCC(=O)N1CCCC1,-0.0869 (inactive)
